# Screening results deposited in PubChem by National Center for Advancing Translational Sciences (NCATS).
# AMA1 RON2 block: disrupts binding of P. falciparum AMA1 to RON2; AID 720542; Potency, µM (titrated, usually from 58.2 µM), for inactives: top-dose activity change, negative = inhibition, hits mostly inhibitors; actives 0.2% (n = 360,000); AlphaScreen AMA1-biotinylated RON2 peptide binding;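 note: 0% = vehicle wells and -100% = peptide control; nearly all actives have a fitted effect of over 45% in size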
#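 AMA1 (3D7) with his tag at 25 nM final met compounds first, then biotinylated RON2 peptide at 25 nM; detection used donor plus acceptor beads, 10 µg/mL apiece, read by AlphaScreen after 30 min at room temperature.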
# Pf growth 48h: inhibits P. falciparum growth in the first generation, 48 h; P. falciparum luciferase growth in erythrocytes, 48 h; Potency, µM (doses to about 28.7 µM), without a hit: at the top dose activity change, negative = inhibition, most hits filed as inhibitors; actives 5.9% (n = 310,000); note: % is set by controls: 0 for no effect and ±100 for the full control effect
#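 Firefly luciferase activity from engineered P. falciparum reports growth; inhibitors lower the luminescent signal. Cultures contained 2% hematocrit erythrocytes at 0.1% final parasitemia.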
# SARS PLpro yeast: inhibitors of SARS-CoV papain-like protease in yeast; actives 0.19% (n = 330,000); Potency, µM (series often up to 32.9 µM), without a hit: top-dose activity, positive = growth rescue, most hits filed as activators; AID 485353; S. cerevisiae expressing SARS-CoV PLpro, growth rescue; calls by dose curve; note: 0% is about no effect; nearly all actives have a fitted effect of over 55% in size
# Pf growth 96h: P. falciparum growth inhibition at 96 hour, primary screen for plastid delayed-death inhibitors; P. falciparum luciferase reporter growth, 96 h; Potency, µM (series often up to 28.7 µM), inactives show at the top dose activity change, negative = inhibition, usual class: inhibitors; actives 6.9% (n = 320,000); AID 504834; note: % is set by controls: 0 for no effect and ±100 for the full control effect
#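 Erythrocytes infected with luciferase-expressing P. falciparum were dispensed at 2% hematocrit and 0.05% parasitemia (final), then incubated with compounds 96 hours at 37 C in 5% CO2. Luminescence after detection reagent addition reported growth.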
# Starred values were filed as active, the others as inactive; ? = inconclusive; · = no result given; [ ] = dose if it differs, or a comment. A selection: hits, their analogues and other compounds. The true share with any hit is near 9.4%. Unless noted, calls come from the whole dose curve; as a rule, active = well fitted curve in the direction sought with a large enough effect; inconclusive = small, poorly fitted or top-dose-only effect, or another doubt; inactive = no such curve, though single readings can be large; an effect the other way counts as inactive or inconclusive. Potency is the fitted concentration of half-maximal effect.
SMILES,AMA1 RON2 block,Pf growth 48h,SARS PLpro yeast,Pf growth 96h
Cc1ccc(C)c(N2CC(O)(c3cccs3)[N+]3=C2CCCC3)c1 (stereo not given),-8%,10µM*,0%,?
N#Cc1c(NC(=O)/C=C/C(=O)O)sc2c1CCN(Cc1ccccc1)C2,10%,-29%,-2%,10µM*
CC(C)c1ccc(C(=O)Nc2cccnc2)cc1,-3%,317%,-9%,10µM*
COc1ccc(C(CC(=O)N2CCCC2)c2c(OC)cc(OC)c3c(-c4ccccc4)cc(=O)oc23)cc1 (stereo not given),-17%,9.3µM*,-2%,?
CC(NC(=O)Nc1ccc(F)cc1)c1ccc2c(c1)OCO2 (stereo not given),-2%,0%,-1%,15%
Cc1cccc(CN2C[C@]34C=C[C@@H](C[C@@H]3S2(=O)=O)O4)c1,-3%,29%,1%,18%
CCC(=O)Nc1nc2ccccc2n1Cc1ccc(Cl)cc1,108%,?,-2%,106%
Cc1cc(Br)c(S(=O)(=O)NCc2cccnc2)cc1C,0%,-8%,-5%,0%
CCOc1ccccc1NC(=O)CNC(=O)Cc1ccccc1,0%,-3%,-1%,?
NC(=O)COC(=O)C1CSC2(c3ccc(F)cc3)CCC(=O)N12 (stereo not given),0%,17%,0%,4%
CC(C(=O)c1c[nH]c2ccccc12)N1CCc2ccccc2C1 (stereo not given),0%,?,0%,2.9µM*
CCNC(=O)NC(=O)C(C)SCc1ccccc1C (stereo not given),17%,12%,1%,6.6µM*
CC(=O)Nc1cccc(-c2cc(NC(C)=O)c3ncc(-c4ccc(F)cc4)n3c2)c1,3%,·,·,·
O=C(Nc1ccc(F)cc1F)N1CCN(CCc2ccccc2)CC1,3%,2.3µM*,0%,27%
CCCCOc1[nH]c2nc(-c3ccco3)n(Cc3ccco3)c(=N)c2c1C#N,-10%,5.9µM*,-4%,13%
CCO[C@@H]1OC(C(=O)N2CCN(Cc3ccc4c(c3)OCO4)CC2)=C[C@H](c2ccc3c(c2)OCO3)[C@H]1CCCO,-1%,?,-1%,3.3µM*
FC(F)(F)c1cccc(-c2cc3nc(NC4CCCCC4)ccn3n2)c1,42%,·,·,·
COc1ccc(C(=O)C2CCCN(Cc3cccn3-c3ccccn3)C2)cc1F (stereo not given),-1%,9.3µM*,-1%,-11%
COc1cccc(CN2CCN(c3cccc(C(F)(F)F)c3)CC2)c1OC,?,-29%,3%,·
CN(Cc1ccccn1)Cc1nc(Cc2ccccc2Cl)no1,53%,7%,1%,11%
CCCC(C)NC(=O)Cn1c(=O)c2c(ncn2CCC(C)C)n(Cc2ccccc2)c1=O (stereo not given),-4%,?,1%,?
CCOc1ccc(S(=O)(=O)n2ccnc2C)cc1,·,-7%,2%,12µM*
CCN(CC)S(=O)(=O)c1cnccc1N1CCN(c2cccc(Cl)c2)CC1,-1%[11.6 µM],3.3µM*,-53%,2.9µM*
O=c1cc(CN2CCN(c3ccc(Cl)c(Cl)c3)CC2)c2c(ccc3ccccc32)o1,-2%,·,·,·
Oc1ccc(-c2n[nH]c(C(F)(F)F)c2-c2ccccc2)c(O)c1,16%,-17%,4%,32%
SMILES,AMA1 RON2 block,Pf growth 48h,SARS PLpro yeast,Pf growth 96h
COc1cc2c(cc1OC)C1Cc3ccc(OC)c(OC)c3CN1CC2 (stereo not given),-1%,1.3µM*,9%,?
CN1CCN(C(c2ccc(C(F)(F)F)cc2)c2cc(Cl)c3cccnc3c2O)CC1 (stereo not given),·,?,-15%,3.7µM*
O=C(NCC1CCCCC1)C12CN(Cc3ccccc3)CC1C(c1cccc([N+](=O)[O-])c1)=NO2 (stereo not given),-5%,1.7µM*,-7%,?
Cc1cc(NC(=O)CCC(=O)N(c2ccccc2)C(C(=O)NC2CCCC2)c2ccccc2)no1 (stereo not given),-11%,15µM*,3%,8.3µM*
CC(C)(C)c1cc(CCC(=O)N2CCCC2)cc(C(C)(C)C)c1O,0%,1%,-1%,-31%
COc1ccccc1NC(=O)C1CCN(c2ncnc3c2nc2n3CCCCC2)CC1,-6%,?,0%,10µM*
COc1ccc(OCCNC(=O)c2ccccc2Cl)cc1,7%,-4%,1%,?
COc1cc(OC)cc(C(=O)N2CCN(Cc3ccccc3C(F)(F)F)CC2)c1,-26%,6%,-4%,?
Cc1ccc2c(c1)nnn2C1CCN(C(=O)C23CC4CC(CC(C4)C2)C3)CC1,14%,?,29%,13µM*
Cc1nc2cc(C(F)(F)F)ccc2n1C1CCN(Cc2nnnn2CCc2ccccc2)CC1,-2%,13µM*,-6%,-1%
O=C(NNc1ccccc1)C(CCO)C(=O)NNc1ccccc1,14%,?,-1%,?
Cc1ccc(NC(=O)CSc2nnc(-c3ccco3)c(-c3ccco3)n2)cc1,-15%,-12%,?,?
COc1ccc(/C=C/C(=O)NCCSCc2ccco2)cc1,26%,-5%,-5%,9.3µM*
Cc1nn(C(C)C(=O)O)c(=O)c2ccccc12 (stereo not given),-19%,29%,0%,9.3µM*
COc1ccccc1N1CCN(C(=O)c2ccc3[nH]c4c(c3c2)CCCC4)CC1,-27%,0%,-8%,12µM*
Cn1c(=O)c2c(ncn2CC(=O)Nc2ccc3c(c2)OCO3)n(C)c1=O,-10%,·,·,·
COC(=O)C1=CN(c2ccc(OC)cc2OC)C(N)=C(C#N)C1c1ccc(OC)cc1 (stereo not given),1%,·,·,·
COc1ccc(C2=[N+](C)CCn3cccc32)c(OC)c1,4%,2.1µM*,-4%,1µM*
COc1cc(C2NCc3ccccc3-n3cccc32)ccc1O (stereo not given),0%,2.6µM*,-4%,?
COc1ccc(S(=O)(=O)N2CCCCC2)cc1NC(=O)c1c(F)cccc1Cl,1%,8.3µM*,7%,2.9µM*
CCSc1cc(N2CCCC2)nc(-c2ccc(Cl)cc2)n1,22%,15%,7%,31%
Cc1ccccc1NC(=O)Cc1nc(COC(=O)c2cc(Cl)ccc2O)cs1,0%,-4%,-2%,-1%
Cc1ccc(-c2csc(NC(=O)c3c(C)noc3C)n2)s1,-8%,·,-47%,·
CC/C(=N/Nc1cccc(Cl)c1)c1cnnc(SC)n1,-7%,?,20%,?
CCc1cccc(NC(=O)CSc2nc3c(c(=O)[nH]2)CCCC3)c1,·,-9%,-24%,8.3µM*
CCN(CC)c1ccc2cc(C(N)=O)c(=O)oc2c1,9%,109%,-2%,10µM*
C=CCn1c(COc2cccc(C)c2C)nnc1SCC(=O)N1CCN(c2ccccc2)CC1,?,?,?,4%
Cn1nc(C(=O)NCCc2ccc(Cl)cc2)c2c1-c1ccccc1S(=O)(=O)C2,-6%,?,6%,13%
Cc1cccc(C)c1NC(=O)CSc1nnc(-c2cccnc2)o1,12%,15%,0%,-25%
